# Assay results taken from PubChem BioAssay (NCI).
# The panel holds about 83,000 compounds, 20% with a hit somewhere; the sample as a whole holds those more often.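 Activity criterion: percent growth below 10, measured after cells in 96-well plates were exposed to a single compound concentration for 48 hours.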 Activity calls are given as the source filed them.
# Tested on: T-47D breast
# Experiment: NCI-60 one-dose screen, 48 h (100 = growth as untreated, 0 = no growth, -100 = all killed)
# Conditions: 10 µM unless noted
row,SMILES,growth
1,C=C1CC[C@@H]2[C@]3(C)COC(c4cn(-c5ccccc5)nc4-c4cccc([N+](=O)[O-])c4)O[C@@H]3CC[C@@]2(C)[C@@H]1C/C=C1/C(=O)OC[C@H]1O (some centres not stated),-42.4% (active)
2,Cc1ccc(NC(=O)CN2CCN(c3ncnc4c3cnn4-c3ccccc3)CC2)cc1,78.9% (inactive)
3,Cc1cc(C)cc(C(=O)Nc2cccc(-c3cn(-c4ccc(S(N)(=O)=O)cc4)nn3)c2)c1,35% (inactive)
4,O=C(C1=CNC(=S)NC1c1ccc(O)cc1)c1cc2ccccc2oc1=O (configuration not stated),112% (inactive)

# Tested on: BT-549 breast
# Experiment: as above
# Conditions: 10 µM unless noted
row,SMILES,growth
1,CC1=C(C#N)C2=NNCC(c3ccccc3)=NN2C(c2ccccc2)=C1,104% (inactive)
2,O=C(O)c1ccc(-c2ccc(/C=N/NC(=O)c3[nH]c4ccc(Br)cc4c3-c3ccccc3)s2)cc1,8.87% (active)
3,N#Cc1c(-c2ccc(Cl)cc2)nc2n[nH]c(-c3ccc(Cl)cc3)c2c1-c1cccs1,55.4% (inactive)
4,COc1c(F)ccc(C(=O)Nc2ccc3nc(NC(=O)C4CCCN(S(=O)(=O)c5cccc(Br)c5)C4)sc3c2)c1F (configuration not stated),74.5% (inactive)
5,O=c1[nH]c2ccc(Cl)cc2cc1CSc1nccc(-c2ccc(Cl)cc2)n1,23.9% (inactive)
6,O=C(O)c1cccc(-c2ccc(/C=N/NC(=O)c3[nH]c4ccc(Br)cc4c3-c3ccccc3)s2)c1,49.3% (inactive)
7,O=c1[nH]c(=O)c2c(-c3cc4ccccc4oc3=O)ccnc2[nH]1,70.2% (inactive)
8,N#Cc1c(-c2ccc(Br)cc2)nc2n[nH]c(-c3ccc(Br)cc3)c2c1-c1ccc(C(F)(F)F)cc1,11.3% (inactive)
9,COc1cccc(/C=C/c2nc3ccccc3c(=O)n2CC(=O)Nc2ccc(Cl)cc2)c1,86.8% (inactive)
10,CSc1ccc(C(=O)Nc2ccc3nn(/C(C#N)=C/c4ccccn4)nc3c2)cc1,-90.1% (active)
11,O=C(/C=C/c1ccc(-c2ccccc2)cc1)c1nc2ccccc2n1Cc1ccc(Br)cc1,41.7% (inactive)
12,COc1ccc2c(c1)c(/C=N/Nc1ccc3ccccc3n1)cn2C,51.4% (inactive)
13,COc1c(F)ccc(C(=O)Nc2ccc3nc(NC(=O)C4CCCN(S(=O)(=O)c5ccc(Br)c(F)c5)C4)sc3c2)c1F (configuration not stated),77% (inactive)
14,N#Cc1c(-c2cccc(Cl)c2Cl)cc(-c2ccc3ccccc3c2)[nH]c1=O,-5.5% (active)
15,Nc1cc2ccccc2c(=O)n1NC(=O)c1ccc(I)cc1,108% (inactive)
16,CCN(CC)c1ccnc(CNCCSC(c2ccccc2)(c2ccccc2)c2ccc(OC)cc2)c1,-25.4% (active)
17,N#Cc1c(-c2ccccc2Cl)cc(-c2c[nH]c3ccccc23)[nH]c1=O,73.9% (inactive)
18,N#Cc1ccc(/C=N/NC(=O)c2[nH]c3ccc(Br)cc3c2-c2ccccc2)o1,-7.06% (active)
19,Cc1nc(Nc2ncc(C(=O)Nc3c(C)cccc3Cl)s2)cc(N2CCN(CCCNC(=O)COc3ccc(C4CCC(=O)NC4=O)cc3)CC2)n1 (configuration not stated),68.5% (inactive)

row,SMILES,growth
1,Cc1cc(=O)oc2cc(OCCCOc3ccc(/C=C/C(=O)Nc4ccccc4N)cc3)ccc12,-59.7% (active)
2,COc1c(F)ccc(C(=O)Nc2ccc3nc(NC(=O)C4CCCN(S(=O)(=O)c5ccc(C(F)(F)F)cc5)C4)sc3c2)c1F (configuration not stated),68.7% (inactive)
3,Cc1sc2c(c1C)C(c1ccc(Cl)cc1)=N[C@@H](CC(=O)NCCCCCNC(=O)COc1ccc(C3CCC(=O)NC3=O)cc1)c1nnc(C)n1-2 (some centres not stated),-0.134% (active)
4,COc1ccc(C(=O)/C=C/c2ccc(OCc3ccc(F)cc3)c(OC)c2)cc1OC,-1.79% (active)
5,CCOC(=O)C1=C(N)N(c2ccccc2)C2=C(C(=O)CC(C)(C)C2)C1c1ccc(Cl)cc1Cl (configuration not stated),33.4% (inactive)
6,CCCCSc1nc(Nc2ccc(S(N)(=O)=O)cc2)c(C#N)c(-c2ccc(Cl)cc2)n1,96.1% (inactive)
7,CC(C)CCNC(=O)N/C(N)=N/c1nc2ccccc2s1,64.6% (inactive)
8,CN(C)c1nc(NCCNS(=O)(=O)c2ccc(C3=Nc4c(N)nc(N)nc4NC(c4ccc(F)cc4)C3)cc2)nc(Nc2ccc(F)cc2)n1 (configuration not stated),48.7% (inactive)
9,COc1ccc2cc([C@H](C)C(=O)N/N=C/c3ccc(Br)cc3)ccc2c1,104% (inactive)
10,Cn1cc(-c2cc3nc(-c4cn(C)c5ncccc45)cc(N)n3n2)c2ccccc21,-34.7% (active)
11,COc1ccc(-c2cc(C(=O)NCc3ccccc3)nn2-c2ccc(S(C)(=O)=O)cc2)cc1OC,104% (inactive)
12,COc1ccc(-c2ccc(SCC(=O)Nc3ccc(S(N)(=O)=O)cc3Br)nn2)cc1,49.3% (inactive)
13,C#CCOc1cc(N(CC)CC)ccc1C(C(=O)NC(C)(C)C)N(C(=O)C1CCc2cc(F)ccc2O1)c1cc(C)cc(C)c1 (configuration not stated),43.1% (inactive)
14,N#Cc1c(-c2ccc(Br)cc2)nc2n[nH]c(-c3ccc(Br)cc3)c2c1-c1ccc(F)cc1,107% (inactive)
15,CSc1ccc(NC(=O)c2ccc3nn(/C(C#N)=C/c4ccccn4)nc3c2)cc1,-97.9% (active)
16,C=C1CC[C@@H]2[C@]3(C)COC(c4cn(-c5ccccc5)nc4-c4cccc([N+](=O)[O-])c4)O[C@@H]3CC[C@@]2(C)[C@@H]1C/C=C1/C(=O)OC[C@H]1O (some centres not stated),-55.9% (active)
17,Cc1ccc(NC(=O)CN2CCN(c3ncnc4c3cnn4-c3ccccc3)CC2)cc1,85% (inactive)
18,Cc1cc(C)cc(C(=O)Nc2cccc(-c3cn(-c4ccc(S(N)(=O)=O)cc4)nn3)c2)c1,67.8% (inactive)
19,O=C(C1=CNC(=S)NC1c1ccc(O)cc1)c1cc2ccccc2oc1=O (configuration not stated),83.7% (inactive)
